# About 900 (0.27%) of roughly 330,000 compounds were called active.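 The calls were made as follows: active = inhibition above the campaign's mean inhibition across all tested compounds plus 3 SD (cut at about 9.9% in these data); inactive = the rest.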 The full list was thinned out, with actives kept by preference.
# Test: bacterial viability reduction in E. coli – absorbance, OD600, counter-screen for AddAB inhibitor project, primary screen (AID 449728);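 also: uninfected addAB+ strain grown without phage in ampicillin broth; 0% = DMSO wells and 100% = ciprofloxacin 0.95 µg/ml wells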
# Conditions: E. coli V3065 growth, 18 h, at 11.9 µM, hits give high values
row,SMILES,inhibition
1,CCCCCC1CC(COc2ccccc2)OC1=O (stereo unspecified),-0.64% (inactive)
2,Cc1ccccc1NC(=O)NC1(C(=O)N2CCCC2)CCCCC1,-1.26% (inactive)
3,CCCc1nnc(SCC(=O)Nc2ccc(C(=O)OCC)cc2)o1,-1.1% (inactive)
4,CCNC(=S)N1CCN(c2ncccn2)CC1,0.78% (inactive)
5,CC(=O)NC12CC3CC(C1)CC(C(=O)N1CCN(S(=O)(=O)c4cccs4)CC1)(C3)C2,-1.77% (inactive)
6,CC1CCCC(NC(=O)c2cc(S(=O)(=O)N3CCCCC3)ccc2Cl)C1C (stereo unspecified),-1.24% (inactive)
7,CC(C)[C@@H]1COC(c2cccc(C3=N[C@H](C(C)C)CO3)c2)=N1,-0.25% (inactive)
8,COC(=O)N/N=C/c1c[n+]([O-])c2ccccc2[n+]1[O-],93.8% (active)
9,COc1ccc(CC(=O)Nc2c(C(N)=O)oc3ccccc23)cc1,-1.77% (inactive)
10,COc1ccc(NC(=O)CSc2nc(SC)ns2)c(OC)c1,-1.11% (inactive)
11,C/C(CC(C)C)=N\Oc1nc(C)cc(C)n1,0.81% (inactive)
12,COc1ccc(-c2ccc(CCC(=O)O)n2NC(=O)c2ccc(C(C)(C)C)cc2)cc1,2.02% (inactive)
13,CCCS(=O)(=O)Nc1ccc(-c2cn3c(n2)SCC3)cc1,2.36% (inactive)
14,CN1C(=O)c2ccc(C(=O)Nc3ccc(Br)cn3)cc2C1=O,-2.73% (inactive)
15,Cc1ccc(NC(=O)CN(C)C(=O)c2ccc(Br)o2)cc1,0.43% (inactive)
16,O=C(/C=C/c1ccccc1Cl)Nc1ccc(S(=O)(=O)Nc2ncccn2)cc1,0.84% (inactive)
17,COc1ccc(C(=O)COC(=O)c2ccc3ccccc3n2)cc1,0.25% (inactive)
18,N#Cc1c(-c2ccc(F)cc2)cc(C2CC2)nc1SCC(=O)c1cccs1,-0.26% (inactive)
19,Cc1ccc(C)c(OCCC(=O)OCC(=O)NC(=O)NCc2ccccc2)c1,0.73% (inactive)
20,Cc1cc(C(=O)N/N=C/c2ccccn2)c2ccccc2n1,-0.17% (inactive)
21,O=C(CN1CCN(c2ccccn2)CC1)NC1CCCCC1,1.09% (inactive)

row,SMILES,inhibition
1,O=C(CC(O)(C(F)(F)F)C(F)(F)F)Nc1ccc(Cl)c(Cl)c1,17.7% (active)
2,CSc1ccccc1NC(=O)C(C)N1C(=O)c2ccccc2S1(=O)=O (stereo unspecified),-0.94% (inactive)
3,Cc1nnc(N/N=C/c2ccccn2)[nH]c1=O,12.1% (active)
4,O=C1c2ccccc2C2=Nc3ccccc3SC(c3ccccc3F)C12 (stereo unspecified),19.9% (active)
5,COCCn1c(SCC(=O)Nc2cc(OC)ccc2OC)nc2c(c1=O)SC(C)C2 (stereo unspecified),-0.66% (inactive)
6,O=C(Cc1c(F)cccc1Cl)Nc1ncc([N+](=O)[O-])s1,7.15% (inactive)
7,Oc1ccc2ccccc2c1N=Nc1nccs1,13.9% (active)
8,CCCCNC(=O)Nc1c(C)cc(SC#N)cc1C,2.5% (inactive)
9,COc1ccc(C(=O)c2oc3ccc(Br)cc3c2NC(C)=O)cc1,98.8% (active)
10,CC1(C)CC2CC(C)(CN2c2ncnc3ccc(Br)cc23)C1 (stereo unspecified),-0.09% (inactive)
11,C#CCSc1nnc(-c2sc3ccccc3c2Cl)o1,2.18% (inactive)
12,COc1ccccc1NC(=S)N1CCN(c2ccc(F)cc2)CC1,-1.81% (inactive)
13,C=CC1=C(C(=O)O)N2C(=O)[C@@H](NC(=O)/C(=N\OCC(=O)O)c3csc(N)n3)[C@H]2SC1,97.5% (active)
14,Cc1ccc(OC(=O)c2ccccc2C(=O)OCC(F)(F)C(F)F)cc1,0.25% (inactive)
15,COC(=O)c1cc(N2CCNCC2)nc2ccccc12,0.59% (inactive)
16,COc1cccc(/C=N/Nc2ncc(C(F)(F)F)cc2Cl)c1O,15.6% (active)
17,CC1CC1C(=O)OCC(=O)c1c(N)n(C)c(=O)n(C)c1=O (stereo unspecified),-1.26% (inactive)
18,O=C(Nc1ccc(Br)cn1)c1ccc([N+](=O)[O-])o1,32.3% (active)
19,O=C(NCCc1c[nH]c2ccccc12)c1cc2ccccc2oc1=O,0.17% (inactive)
20,Cc1cc(C)cc(C(=O)NC2C(=O)N3C(C(=O)O)=C(CSc4nnc(C)s4)CSC23)c1 (stereo unspecified),-0.85% (inactive)
